Data taken from PubChem BioAssay AID492990 (National Center for Advancing Translational Sciences (NCATS), 2010).
Calls of active or inactive are those of the source.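 How the source made its calls: active means clear integrase inhibition at one or more tested doses, judged significant by the depositor; inactive means only baseline response.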

These compounds were tested on HIV-1 integrase (assay: Gel-Based Assay for Inhibitors of HIV Integrase: Counterscreen for TDP1). Settings: recombinant HIV-1 integrase, 32P DNA gel densitometry; series mostly up to 333 µM.
Description: HIV Integrase enables the HIV virus to integrate its genetic material into host cells's DNA. This particular assay was utilized as a counterscreen for inhibitors of human tyrosyl DNA phosphodiesterase I (Tdp1). See probe development summary bioassay AID 485312 for further details on the tdp1 inhibitors project.
HIV-1 integrase catalytic assay was carried out as previously described [Marchand et al. Methods in Enzymology 2001] by mixing 400 nM recombinant integrase with 20 nM [32P] radiolabeled DNA substrate in a buffer containing 50 mM MOPS, pH 7.2, 7.5 mM MgCl2, 14.3 mM 2-mercaptoethanol, and the drug of interest or 10% DMSO. Reactions were incubated at 37 degrees C for 1 h and quenched by the addition of an equal volume of gel loading dye (formamide with 0.25% bromophenol blue, 0.25% xylene cyanol and 5 mM EDTA). Reaction products were separated on a 16% polyacrylamide denaturing sequencing gel. Dried gels were exposed overnight and visualized using a Typhoon 8600 (GE Healthcare, Piscataway, NJ). Densitometry analyses were performed using the ImageQuant software from GE Healthcare.

SMILES	outcome
O=c1c2ccccc2nc2sc(Nc3ccc4c(c3)CCC4)nn12	inactive
O=c1c2ccc(Br)cc2nc2sc(Nc3ccc4c(c3)CCC4)nn12	inactive
